Assay outcomes: PubChem BioAssay, National Center for Advancing Translational Sciences (NCATS)
Only some compounds are listed: those with a hit (about 9.2% of all), similar ones and a draw of the others.
Rab9 promoter act: qHTS Assay for Rab9 Promoter Activators. Huh7 Rab9 promoter-luciferase reporter, luminescence, 24 h. Potency, µM (titrated, usually from 9.22 µM), inactives show at the top dose activation, negative = inhibition, hits mostly activators. 320,000 tested, 2.8% active; note: % of control where 0% means no effect; nearly all actives have a fitted effect of over 60% in size
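Luminescence read-out: Huh7 cells stably expressing Rab9-luciferase, treated 24 h with compound at 37 °C, then lysed with luciferase reagent for 10 min at ambient before reading.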
NPC1 prom act: qHTS Assay for NPC1 Promoter Activators; Huh7 NPC1 promoter luciferase reporter, 24 h; Potency, µM (doses to about 9.22 µM), for the others: top-dose activation, most hits filed as activators; 320,000 tested, 2.4% active; AID 485313, 2010; note: % of control where 0% means no effect; nearly all actives have a fitted effect of over 60% in size
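Quantitative HTS used a cell-based reporter: Huh7 cells stably bearing the NPC1 promoter upstream of luciferase were treated with compounds for 24 h, and promoter activation was read as luminescence.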
FLuc modulator: qHTS profiling assay for firefly luciferase inhibitor/activator using purifed enzyme and Km concentrations of substrates (counterscreen for miR-21 project); Luciferin 4-monooxygenase (Photinus pyralis), P08659; purified FLuc, Km substrates, luminescence inhibition; Potency, µM (doses to about 57.5 µM), inactives show top-dose activity change, negative = inhibition, actives largely listed as inhibitors; 360,000 tested, 6.9% active; AID 588342, 2011;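 note: plate controls were vehicle for no effect and reference inhibitor for full effect; nearly all actives have a fitted effect of over 55% in size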
Target sequence (P08659 whole entry, looked up): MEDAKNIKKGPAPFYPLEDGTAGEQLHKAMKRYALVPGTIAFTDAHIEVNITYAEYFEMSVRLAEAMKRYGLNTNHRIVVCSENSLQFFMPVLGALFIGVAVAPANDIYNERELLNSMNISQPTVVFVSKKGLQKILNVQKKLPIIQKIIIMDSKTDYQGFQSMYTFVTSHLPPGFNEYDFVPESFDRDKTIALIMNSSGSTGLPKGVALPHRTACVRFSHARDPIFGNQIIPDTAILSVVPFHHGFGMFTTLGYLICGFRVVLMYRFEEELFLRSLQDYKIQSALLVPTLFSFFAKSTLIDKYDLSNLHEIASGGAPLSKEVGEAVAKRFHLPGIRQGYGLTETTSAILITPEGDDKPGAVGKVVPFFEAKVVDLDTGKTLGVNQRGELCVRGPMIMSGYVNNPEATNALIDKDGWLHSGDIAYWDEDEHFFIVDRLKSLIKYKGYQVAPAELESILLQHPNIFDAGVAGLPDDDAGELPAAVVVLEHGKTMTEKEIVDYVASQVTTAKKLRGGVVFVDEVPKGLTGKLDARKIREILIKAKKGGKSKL
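Purified P. pyralis luciferase (10nM final) with 10uM D-luciferin and 10uM ATP (Km levels) in 50mM Tris acetate pH 7.5, 10mM Mg acetate, 0.01% Tween-20, 0.05% BSA; qHTS 6-point titration, ~60 µM downward; luminescence read.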
ELG1 genotox: qHTS screen for small molecules that induce genotoxicity in human embryonic kidney (HEK293T) cells expressing luciferase-tagged ELG1; Potency, µM (doses to about 46 µM), for inactives: top-dose activity change, positive = activation, most hits filed as activators; HEK293T ELG1-luciferase reporter, luminescence, 16 h; 330,000 tested, 1.3% active; note: % of control where 0% means no effect; nearly all actives have a fitted effect of over 60% in size
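Step 1: seed 2,000 HEK293T ELG1-luciferase cells per well. Step 2: add compound or DMSO, incubate 16 hr at 37 °C. Step 3: ONE-Glo, 30 min at room temperature, read luminescence.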
SMN2 splice enh: qHTS Assay for Enhancers of SMN2 Splice Variant Expression; HEK293 SMN2-luciferase splicing reporter, luminescence, 30-36 h; Potency, µM (series often up to 46.1 µM), for inactives: at the top dose activity change, positive = activation, most hits filed as activators; 210,000 tested, 2.8% active; note: % of control where 0% means no effect; nearly all actives have a fitted effect of over 55% in size
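HEK293 cells carry an SMN2 minigene-luciferase reporter in which exon 7 inclusion puts luciferase in frame. Cells were seeded at 2000 cells/well, attached for 10-12 hours, then exposed to compounds for 30-36 hours at 37C before ONE-Glo luminescence.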
ELG1 repair inh: qHTS screen for small molecules that inhibit ELG1-dependent DNA repair in human embryonic kidney (HEK293T) cells expressing luciferase-tagged ELG1 | HEK293T ELG1-luciferase reporter, luminescence, 16 h; DNA damage induced by 5-fluorouridine | Potency, µM (highest dose often 46.1 µM), for inactives: at the top dose activity change, negative = inhibition, usual class: inhibitors | 330,000 tested, 2.3% active; note: % is set by controls: 0 for no effect and ±100 for the full control effect; nearly all actives have a fitted effect of over 55% in size
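HEK293T cells expressing luciferase-tagged ELG1 (2,000/well) received 5-Fluorouridine plus compound or DMSO for 16 hr at 37 °C. Luciferase was read by ONE-Glo luminescence after 30 min at room temperature.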
Active calls of the source: *; ? = inconclusive; . = not tested or not shown; [ ] = another dose, or the depositor's remark. Calls come from the whole dose curve; as a rule, active = well fitted curve in the direction sought with a large enough effect; inconclusive = small, poorly fitted or top-dose-only effect, or another doubt; inactive = no such curve, though single readings can be large; an effect the other way counts as inactive or inconclusive. Potency is the fitted concentration of half-maximal effect.

SMILES	Rab9 promoter act	NPC1 prom act	FLuc modulator	ELG1 genotox	SMN2 splice enh	ELG1 repair inh
COc1cc(C(=O)Nc2cc(-c3nc4cc(C)ccc4o3)ccc2C)cc(OC)c1OC	?	?	0.27µM*	?	?	25%
CN(C)c1nc(N)nc(CSc2nc3cc(Cl)ccc3o2)n1	?	?	?	7.3µM*	4%	?
CCN(C(=O)c1nn(-c2ccc(OC)c(Cl)c2)c(=O)c2c1c1ccccc1n2C)c1cccc(C(F)(F)F)c1	.	.	0%	.	6%	.
COc1cccc(-c2ncc3ccccn23)c1	2.8µM*	4µM*	8.5µM*	?	14µM*	?
CCOc1cc(C(=O)N/N=C/C(Br)=C/c2ccccc2)cc(OCC)c1OCC	-25%	-22%	-3%	6%	-36%	-21%
COCCCN1C(=O)C(=O)/C(=C(/O)c2ccc(S(=O)(=O)N3CCCCC3)cc2)C1c1ccc(O)cc1 (stereo unspecified)	5%	-2%	2%	0%	.	9%
CCOC(=O)c1[nH]c(C)c(C(=O)NC2CCCCC2)c1C	-2%	-2%	4%	-5%	16%	2%
CN(C)S(=O)(=O)N1CCN(CC(O)COc2ccc3cc(Br)ccc3c2)CC1 (stereo unspecified)	-5%	-2%	-4%	-4%	-50%	23µM*
Nc1ccc(S(=O)(=O)O)cn1	-1%	-2%	1%	0%	-5%	-3%
CC(C)(C)c1cc2c(O)c(c1)Cc1cc(C(C)(C)C)cc(c1O)Cc1cc(C(C)(C)C)cc(c1O)Cc1cc(C(C)(C)C)cc(c1O)Cc1cc(C(C)(C)C)cc(c1O)Cc1cc(C(C)(C)C)cc(c1O)Cc1cc(C(C)(C)C)cc(c1O)Cc1cc(C(C)(C)C)cc(c1O)C2	.	.	.	.	-7%[9.22 µM]	.
O=C(Nc1cccc(Cl)c1)c1c(NC(=O)C(F)(F)F)sc2c1CCCC2	.	.	17µM*	.	-22%	.
Cc1ccc(NC(=O)C2CC3CCC2C3)c(Br)c1 (stereo unspecified)	?	4µM*	17µM*	?	.	?
CCn1ccc(C(=O)Oc2ccc(C(C)C)cc2)n1	-3%	0%	2.7µM*	?	1%	26%
COc1cc2c(cc1OC)C(C)N(C(=O)c1ccc(Cl)c(S(=O)(=O)N3CCCCC3)c1)CC2 (stereo unspecified)	-10%	-7%	?	0%	.	?
CCCNC(=O)Cn1nc(-c2ccc(C)cc2)c2cnc3ccc(CC)cc3c21	.	.	-6%	.	.	.
O=C(NCC1CCCO1)c1ccc2nc(N3CCCCC3)sc2c1 (stereo unspecified)	?	2µM*	17µM*	?	0%	?
CCc1nn2c(=O)cc(COC(=O)CNC(=O)c3ccccc3)nc2s1	.	.	-2%	.	.	.
CN(C)c1ccc(/C=N/N=C2/SC(CC(=O)O)C(=O)N2c2ccc(O)cc2)cc1 (stereo unspecified)	26%	-1%	?	0%	-7%	17%
CCC(C)[C@H](NC(=O)N1CC(=O)Nc2ccccc21)C(=O)N1CCC(C(=O)O)CC1 (stereo partly specified)	9%	-3%	3%	2%	.	?
Cc1c(NC(=O)c2ccccc2)cc(C(C)C)c(O)c1S(=O)(=O)c1ccc(Cl)cc1	.	.	-19%	.	.	.
Cc1cccc(N=C2NN=C(c3c(C)[nH]c4ccccc34)CS2)c1	0%	-6%	-1%	-5%	-106%	?
COc1ccc2oc(=O)c(C(C)=O)cc2c1	1%	-4%	6%	-1%	-19%	-7%
CC1(C)Cc2c(sc(NC(=O)c3ccc4ncsc4c3)c2C(N)=O)C(C)(C)N1	?	?	?	16µM*	?	?
Cc1cc(C(=O)Nc2ccc(Br)cc2)cs1	0.63µM*	?	19µM*	6.5µM*	.	?
O=C(NNC(=S)Nc1ccccc1)c1cccs1	1.6µM*	?	?	?	10µM*	?
SMILES	Rab9 promoter act	NPC1 prom act	FLuc modulator	ELG1 genotox	SMN2 splice enh	ELG1 repair inh
O=C(CNc1cc(S(=O)(=O)N2CCOCC2)ccc1NCC1CCCO1)Nc1ccc(C(F)(F)F)cc1 (stereo unspecified)	1%	6%	-1%	-7%	.	?
CC1CCN(CC(=O)Nc2sc3c(c2C#N)CCC3)CC1	4%	10%	-8%	4%	.	18%
O=C(N[C@@H]1CCC(=O)N(CC[C@H](Sc2ccc(Br)cc2)c2ccccc2)CC1)OCc1ccccc1	-2%	0%	7%	-3%	.	?
O=C(NCCc1ccccc1)c1nc(-c2cccs2)no1	5.6µM*	?	13µM*	?	14µM*	?
CCN(CC)C(=O)N1CCC(NC(=O)c2ccc(C(C)(C)C)cc2)CC1	-4%	-5%	1%	-7%	5%	21µM*
COC(=O)COc1ccc(S(=O)(=O)NCc2ccc3c(c2)OCO3)cc1	-1%	1%	1%	-3%	.	0%
CCN1CCN(C(=O)/C=C/c2c(F)cccc2Cl)CC1	-3%	-2%	0%	4%	11%	2%
CCOc1ccc(NC(=O)c2ccc(NC(=O)COC(=O)Cc3ccc(OC)cc3)cc2)cc1	2.5µM*	3.5µM*	0%	?	11µM*	?
COc1ccc(N=C2SCC(=O)N2Cc2ccccc2)cc1	-1%	-2%	-10%	9%	-13%	?
Cc1ccc(N2CCN(C(=O)c3cn(C)c4ccc(S(=O)(=O)N(C)C)cc4c3=O)CC2C)cc1 (stereo unspecified)	.	.	-4%	.	-12%	.
COCc1c(C#N)c(NCc2cc(OC)c(OC)c(OC)c2)nc(C)c1[N+](=O)[O-]	-24%	-12%	-2%	-4%	.	16µM*
COc1cc(C2Nc3ccc4ncccc4c3C3=C2C(=O)CCC3)cc(OC)c1O (stereo unspecified)	-20%	-13%	-1%	?	10µM*	16%
O=C(/C=C/c1cccc([N+](=O)[O-])c1)N1CCOCC1	-5%	5%	0%	2%	4%	19%
CC(=O)Nc1ccc(OCC(O)Cn2nc(C)c(C)c2C)cc1 (stereo unspecified)	0%[1.84 µM]	-5%	5%	0%	.	3%
Cc1cc(C)nc(N2CCCC(C(=O)NCC(c3ccccc3)c3ccccc3)C2)n1 (stereo unspecified)	-16%	-2%	0%	-1%	-11%	23µM*
COc1ccc(Nc2cc(C(=O)NCc3ccccc3OC)c3ccccc3n2)cc1	.	.	11µM*	.	.	.
CC(=O)c1ccc(NC(=O)c2cc(-c3ccc4c(c3)OCO4)on2)cc1	.	.	-2%	.	6%	.
O=C(CSc1ccc(-c2ccccn2)nn1)Nc1cccc(F)c1	14%	7%	13µM*	?	.	30%
